Among the data in PubChem BioAssay (EPA / NIEHS) are outcome and AC50 values, retold here.

Usually AC50 stands for the midpoint of the concentration-response curve, whichever way the signal moves.

More than one record can exist for a structure, and the calls need not agree. Active and inactive are the calls of the source. How the source made its calls: active means hit-call score of the fitted dose curve at least 0.9, where 1 is the maximum; inactive means score below 0.9.

The target in this assay is Hepatocyte nuclear factor 6 (Homo sapiens) (UniProt Q9UBC0). The experiment in a line: ATG_HNF6_CIS: Attagene CIS-FACTORIAL HepG2 Assay for human Hepatocyte Nuclear Factor 6 (HNF6) (AID 2282952). As to conditions: HepG2 Attagene cis-factorial HNF6 reporter transcription; actives raise or lower the signal. As to the method: ATG_CIS is a cell-based, multiplexed-readout assay that uses HepG2, a human liver cell line, with measurements taken at 24 hours after chemical dosing in a 24-well plate.ATG_HNF6_CIS is one of 52 assay component(s) measured or calculated from the ATG_CIS assay. It is designed to make measurements of mRNA induction, a form of inducible reporter, as detected with fluorescence intensity signals by Reverse transcription polymerase chain reaction (RT-PCR) and Capillary electrophoresis technology.Data from the assay component ATG_HNF6_CIS was analyzed into 1 assay endpoint. This assay endpoint, ATG_HNF6_CIS, was analyzed with bidirectional fitting relative to DMSO as the negative control and baseline of activity. Using a type of inducible reporter, measures of mRNA for gain or loss-of-signal activity can be used to understand the reporter gene at the transcription factor-level as they relate to the gene ONECUT1. Furthermore, this assay endpoint can be referred to as a primary readout, because this assay has produced multiple assay endpoints where this one serves a reporter gene function. To generalize the intended target to other relatable targets, this assay endpoint is annotated to the dna binding intended target family, where the subfamily is homeobox protein.
Chain of Hepatocyte nuclear factor 6 (Homo sapiens) (Q9UBC0 whole entry, looked up): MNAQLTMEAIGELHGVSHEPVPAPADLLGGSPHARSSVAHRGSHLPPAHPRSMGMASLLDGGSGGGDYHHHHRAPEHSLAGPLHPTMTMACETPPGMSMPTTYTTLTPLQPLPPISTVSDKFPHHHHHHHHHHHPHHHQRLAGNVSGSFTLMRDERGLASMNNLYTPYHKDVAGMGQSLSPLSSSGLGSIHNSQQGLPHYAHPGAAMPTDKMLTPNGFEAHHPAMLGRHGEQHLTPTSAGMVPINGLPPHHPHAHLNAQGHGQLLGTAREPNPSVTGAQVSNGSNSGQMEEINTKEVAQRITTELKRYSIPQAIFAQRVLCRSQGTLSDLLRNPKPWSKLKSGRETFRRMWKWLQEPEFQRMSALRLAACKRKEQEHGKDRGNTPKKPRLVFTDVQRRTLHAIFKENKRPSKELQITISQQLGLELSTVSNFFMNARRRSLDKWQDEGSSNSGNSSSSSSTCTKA
Human liver HepG2 cells are transiently transfected with multiple reporter transcription units (MRTUs) in 6-well plates using FuGene 6 reagent (Roche; 3 ml FuGene/1 mg DNA). The MRTU constructs are regulated by a cis-regulating element (promoter). […] A major difference between the CIS and TRANS system is that in CIS activities of endogenous TFs are measured, whereas the TRANS assay evaluates changes in activities of exogenous, chimeric NR-Gal4 proteins. […] At the end of 24 hour incubation, total RNA was isolated using TriZol reagent (Invitrogen). The isolated RNA is then reverse-transcribed using oligo(dT) primer and Mo-MLV reverse transcriptase (Invitrogen) with DNAse I (Ambion) treatment for 30 min. The one-tenth of the produced cDNA was amplified by PCR using Taq DNA polymerase (Invitrogen) and two reporter sequence-specific primers. The PCR products were fluorescently labeled by primer extension with 6-arboxyfluorescein (6-FAM) 5'-labeled reporter sequence-specific primer (2 min at 95 C, 20 s at 68 C and 10 min at 72 C) and these products were digested with 5U of HpaI (New England Biolabs) for 2h at 37 C. The fragments were purified using Qiaquick PCR columns (Qiagen), analyzed on an ABI 3130xL genetic analyzer (Applied Biosystems) with peak positions identified by using a set of X-rhodamine (ROX)-labeled MapMarker1000 molecular weight standards (BioVentures). The raw capillary electrophoresis data was processed using Attagraph software (Attagene).
With `O=C1C(Cl)=C(Cl)C(=O)c2ccccc21`, the outcome was inactive.

Regarding `[O-][Cl+2]([O-])O`, the molecule was classed as inactive.

On to `CN(CCCC(=O)c1cccnc1)N=O`, for which the result was inactive.

With `CC(=O)C(Cl)C(=O)N(C)C` (stereo not given), the call was inactive.

On to `CCC[CH2][Sn]([Cl])([Cl])[Cl]`, for which the molecule was called inactive.

`CCC(C)c1cccc(C(C)CC)c1O` (stereo not given): the molecule was classed as inactive.

As for `NNC(=S)NN`, the result was inactive.

`CC(C)(c1ccccc1)c1ccc(O)c(C(C)(C)c2ccccc2)c1`: the call was inactive.

Regarding `O=C1C2(Cl)C3(Cl)C4(Cl)C(Cl)(Cl)C5(Cl)C3(Cl)C1(Cl)C5(Cl)C24Cl` (stereo not given), the AC50 was 11.1 µM (active) and the call was inactive.

Consider `CCN1CCC2(CC1)COc1cc3c(cc12)N(C(=O)c1ccc(-c2ccc(-c4nnc(C)o4)cc2C)cc1)CC3`, for which the molecule was called inactive.

Turning to `C[C@H]1CCCC(=O)CCC/C=C/c2cc(O)cc(O)c2C(=O)O1`, the call was inactive.

Consider `CCOP(=S)(OCC)SCSP(=S)(OCC)OCC`, for which the result was inactive.

In the case of `O=c1[nH]c(=O)[nH]c(=O)[nH]1`, the molecule was classed as inactive.

For the molecule `OCc1ccco1`, the call was inactive.

As to `COc1cc(-c2ccc(N)c(OC)c2)ccc1N`, the outcome was inactive.

Turning to `COP(=O)(OC)O/C(=C\Cl)c1cc(Cl)c(Cl)cc1Cl`, the molecule was classed as inactive.

Regarding `Nc1ccc(Cl)cc1C(=O)c1ccccc1`, the molecule was classed as inactive.

In the case of `Clc1nc(Cl)nc(Cl)n1`, the molecule was called inactive.

With `CCC(=O)c1ccccc1`, the outcome was inactive.

For `CNC(=O)O/N=C/C(C)(C)S(C)=O` (stereo not given), the molecule was called inactive.

In the case of `Clc1ccc(C2(Cn3cncn3)CC(Br)CO2)c(Cl)c1` (stereo not given), the molecule was classed as inactive.

Regarding `BrCCBr`, the call was inactive.

Take `C1CCC(NC2CCCCC2)CC1`: the result was inactive.

As to `Cl/C=C\C[N+]12CN3CN(CN(C3)C1)C2`, the result was inactive.

As for `COc1cc(OC)nc(NC(=O)NS(=O)(=O)c2ncccc2C(=O)N(C)C)n1`, the result was inactive.

Take `Nc1ccc(N=Nc2ccc(-c3ccc(N=Nc4c(S(=O)(=O)O)cc5cc(S(=O)(=O)O)c(N=Nc6ccccc6)c(O)c5c4N)cc3)cc2)c(N)c1`: the molecule was called inactive.

Consider `C(=NC1CCCCC1)=NC1CCCCC1`, for which the result was inactive.

Regarding `O=C/C=C/c1ccccc1`, the molecule was classed as inactive.

For the molecule `CCC[CH2][Sn]([CH2]CCC)([CH2]CCC)[O]C(=O)c1ccccc1`, the outcome was inactive.

As for `CCCCCCCCSC(=O)Oc1cc(Cl)nnc1-c1ccccc1`, the call was inactive.

Turning to `CC(=[OH+])/C=C(/C)[O-].CC(=[OH+])/C=C(/C)[O-].CC(=[OH+])/C=C(/C)[O-].[Fe]`, the molecule was called inactive.

Consider `CC(C)c1cccc(C(C)C)c1O`, for which the molecule was classed as inactive.

For `CCCCCCCCc1ccc(O)cc1`, the outcome was inactive.

As for `COc1ccc(OC)c(C=O)c1`, the molecule was classed as inactive.

In the case of `COc1ccccc1OC`, the call was inactive.

For `OCC(O)CCl` (stereo not given), the molecule was classed as inactive.

In the case of `CCCCOCCOC(C)=O`, the outcome was inactive.

For the molecule `ClCCBr`, the outcome was inactive.

For the molecule `CN(C)P(=O)(N(C)C)N(C)C`, the molecule was called inactive.
